Measured values from ChEMBL document CHEMBL3433997, “St. Jude Leishmania screening dataset” (2016).

Key:
Format in all cases: functional
[1] = target: Solute carrier family 2, facilitated glucose transporter member 1 (Homo sapiens) (UniProt P11166); assay: ST_JUDE_LEISH: Cytotoxicity at 2uM final concentration against transgenic Leishmania Mexicana promastigotes LmGLUT1 that are glucose transport deficient and complemented with the human glucose transporter GLUT1. Activity is measured by DNA content using SYBR green in vitro
Sequence of Solute carrier family 2, facilitated glucose transporter member 1 (Homo sapiens) (P11166 whole entry): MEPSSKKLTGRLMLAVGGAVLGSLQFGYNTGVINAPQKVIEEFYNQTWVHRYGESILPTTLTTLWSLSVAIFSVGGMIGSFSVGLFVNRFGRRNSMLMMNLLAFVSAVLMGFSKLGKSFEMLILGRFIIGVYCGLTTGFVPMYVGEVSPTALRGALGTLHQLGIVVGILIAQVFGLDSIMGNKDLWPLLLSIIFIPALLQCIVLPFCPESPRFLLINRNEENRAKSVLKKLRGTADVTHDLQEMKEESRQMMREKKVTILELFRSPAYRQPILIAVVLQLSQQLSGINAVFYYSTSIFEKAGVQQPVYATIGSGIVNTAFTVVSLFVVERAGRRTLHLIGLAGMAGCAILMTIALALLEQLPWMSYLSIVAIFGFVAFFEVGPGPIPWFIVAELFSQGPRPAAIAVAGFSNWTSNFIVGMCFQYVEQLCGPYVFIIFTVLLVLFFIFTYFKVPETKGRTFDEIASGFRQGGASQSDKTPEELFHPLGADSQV

[2] = target: Hexose transporter 1 (Plasmodium falciparum) (UniProt O97467); assay: ST_JUDE_LEISH: Cytotoxicity at 2uM final concentration against transgenic Leishmania Mexicana promastigotes LmPfHT that are glucose transport deficient and complemented with the Plasmodium falciparum hexose transporter. Activity is measured by DNA content using SYBR green in vitro
[3] = target: Glucose transporter (Leishmania mexicana) (UniProt O61059); assay: ST_JUDE_LEISH: Cytotoxicity at 2uM final concentration against transgenic Leishmania Mexicana promastigotes LmGT2 that are glucose transport deficient and complemented with the L. Mexicana glucose transporter 2. Activity is measured by DNA content using SYBR green in vitro

With `C[C@H](Cc1ccc(S(=O)(=O)c2ccc(C[C@@H](C)NC[C@H](O)c3cccc(Cl)c3)cc2)cc1)NC[C@H](O)c1cccc(Cl)c1` the inhibition [1] was 2.7%, the inhibition [2] was 4% and the inhibition [3] was 2.18%.

Work on `CC(=O)c1ccc(N2CCN(C(=O)Nc3ccc(Cl)cc3)CC2)cc1` yielded an inhibition [1] of 9.4%, an inhibition [2] of 7.37% and an inhibition [3] of 8.94%.

`Cc1ccc2nc(C)n(C3CCN(C(=O)Cc4ccccc4C)CC3)c2c1` gave an inhibition [1] of 5.4%, an inhibition [2] of 8.18% and an inhibition [3] of 4.9%.

`Cc1cccc(C)c1/N=C1\NC(=S)N(c2cccc(Cl)c2)C12CCC(C(C)(C)C)CC2` (stereo not drawn) showed an inhibition [1] of -2.68%, an inhibition [2] of -1.2% and an inhibition [3] of 0.24%.

`COc1ccc(-c2cnc3ccc(N4CCCC4)nn23)cc1OC` gave an inhibition [1] of 0.89%, an inhibition [2] of 0.65% and an inhibition [3] of 2.83%.

With `COC(=O)c1cccc(NC(=O)NCCNc2ccnc(Nc3ccc(F)cc3)n2)c1` the inhibition [1] was 4.31%, the inhibition [2] was 3.02% and the inhibition [3] was 2.45%.

Work on `CCCC(=O)c1cnc2c(OCCCc3c[nH]cn3)cccc2c1Nc1c(C)cccc1C` yielded an inhibition [1] of 2.21%, an inhibition [2] of 1.13% and an inhibition [3] of -1.19%.

In the case of `Cc1cccc2nc(-c3ccc(-c4cccc(CNC(C)C)c4)s3)[nH]c12`, the inhibition [1] is reported as 2.58%, the inhibition [2] is reported as 1.37% and the inhibition [3] is reported as 3.77%.

Compound `Cc1ccccc1CNc1nccc(NCCC(=O)Nc2ccccc2)n1` has an inhibition [1] of 4.53%, an inhibition [2] of 2.1% and an inhibition [3] of 0.01%.

`COc1cc2ncnc(Nc3ccc(OCc4ccccc4)c(C(F)(F)F)c3)c2cc1OC` was tested, and the inhibition [1] was 1.67%, the inhibition [2] was 0.75% and the inhibition [3] was 0.32%.

`COc1ccc2nccc([C@@H](O)CN3CCC(NC(=O)C(c4cc5ccccc5o4)N4CCC(Cc5ccccc5)CC4)CC3)c2c1` (stereo partly drawn) showed an inhibition [1] of 5.02%, an inhibition [2] of 3.03% and an inhibition [3] of 2.23%.

Compound `Cc1noc(C)c1-c1ccc2c(Nc3ccc([N+](=O)[O-])cc3)c(C(N)=O)cnc2c1` has an inhibition [1] of -0.67%, an inhibition [2] of -0.09% and an inhibition [3] of -0.76%.

For `CCCCn1c(Sc2ccc(C#N)c([N+](=O)[O-])c2)nnc1-c1ccc(OC)cc1`, the inhibition [1] was 3.24%, the inhibition [2] was 2.64% and the inhibition [3] was 0.78%.

With `COc1cc2nc(N3CCN(C(=O)c4cccc(I)c4)CC3)nc(N)c2cc1OC` the inhibition [1] was 5.23%, the inhibition [2] was 3.9% and the inhibition [3] was -0.04%.

`O=C(NCC1CCN(C/C=C/c2ccccc2)CC1)Nc1ccc(Oc2ccccc2)cc1` was tested, and the inhibition [1] was 6.42%, the inhibition [2] was 8.3% and the inhibition [3] was 2.71%.

Work on `Cc1cc(NCC(C)C)c2[nH]nc(-c3ccccc3)c2n1` yielded an inhibition [1] of 2.41%, an inhibition [2] of 3.39% and an inhibition [3] of 1.69%.
